The sample as a whole holds a higher share of hits than the screen did.
IMPase inh: IMPase inhibition in cells | P97697 | CHO-M1 cells, IP1 accumulation, HTRF TR-FRET ratio | inhibition (IP1 accumulation), % at 46.1 µM | 120,000 tested, under 10 active; active = well fitted curve in the direction sought with a large enough effect in the signal ratio, not every such curve was filed as active; inconclusive = small, poorly fitted or top-dose-only effect, or a change in a side signal; inactive = no such curve, though single readings can be large or run the other way; the % refers to the signal ratio;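 note: cells stimulated with carbachol in lithium chloride buffer; plate controls were DMSO basal wells for no effect and reference inhibitor wells for full effect; higher means more IMPase inhibition seen as more IP1 and lower FRET ratio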
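Measured: the HTRF emission ratio (665/620 nm) plus the 620 nm donor channel, each fitted to the Hill equation to give AC50. Cells were CHO-M1 given compounds up to 46 uM and a 30 min carbachol stimulation at 37C.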
12-hLO inh: 12-hLO (ALOX12) enzyme inhibition; P18054; purified 12-hLO, xylenol orange hydroperoxide absorbance; Potency, µM (top dose mostly 57.1 µM), for the others: top-dose activity change, negative = inhibition, hits mostly inhibitors; 150,000 compounds, 0.12% hits; note: potency is the fitted concentration of half-maximal effect; nearly all actives have a fitted effect of over 55% in size
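Lipoxygenase turnover measured by absorbance at 573 and 405 nm after Fe-XO development. Human 12hLO 150 nM, arachidonate 40 uM, pH 7.0 Hepes buffer with detergent; 15 min compound preincubation, 30 min reaction.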
ALOX15B inhib: inhibitors of human 15-lipoxygenase 2 (ALOX15B) | O15296 | purified 15hLO-2, xylenol orange hydroperoxide absorbance | Potency, µM (series often up to 57.1 µM), without a hit: top-dose activity change, negative = inhibition, hits mostly inhibitors | 110,000 compounds, 0.56% hits | AID 881; note: potency is the fitted concentration of half-maximal effect; nearly all actives have a fitted effect of over 60% in size
Target sequence (O15296 whole entry, looked up): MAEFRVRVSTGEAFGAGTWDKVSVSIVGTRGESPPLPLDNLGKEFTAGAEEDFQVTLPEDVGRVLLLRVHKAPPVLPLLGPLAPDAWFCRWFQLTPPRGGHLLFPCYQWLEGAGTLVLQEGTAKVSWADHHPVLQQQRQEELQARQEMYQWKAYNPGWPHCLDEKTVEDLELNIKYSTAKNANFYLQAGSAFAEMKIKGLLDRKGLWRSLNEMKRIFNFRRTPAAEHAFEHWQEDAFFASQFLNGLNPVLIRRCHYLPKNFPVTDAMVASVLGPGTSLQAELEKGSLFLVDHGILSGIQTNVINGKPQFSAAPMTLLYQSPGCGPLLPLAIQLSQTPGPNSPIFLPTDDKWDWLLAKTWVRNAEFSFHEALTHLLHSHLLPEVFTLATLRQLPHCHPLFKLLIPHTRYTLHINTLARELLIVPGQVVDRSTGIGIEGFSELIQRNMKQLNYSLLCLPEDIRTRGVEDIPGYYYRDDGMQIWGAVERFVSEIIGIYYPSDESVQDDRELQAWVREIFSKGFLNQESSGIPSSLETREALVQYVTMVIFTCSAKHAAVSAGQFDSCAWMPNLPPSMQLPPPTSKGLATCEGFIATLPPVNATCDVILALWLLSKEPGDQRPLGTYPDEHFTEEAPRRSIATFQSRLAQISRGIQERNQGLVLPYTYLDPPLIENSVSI
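Purified human 15hLO-2 (50 nM final) preincubated with compounds 15 min at room temperature in 25 mM Hepes pH 7.5, 0.01% Triton X-100, then 45 uM arachidonic acid added for 90 min; hydroperoxide detected via ferrous/xylenol orange, 573/405 nm absorbance ratio.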
IMPase Li inh: IMPase inhibition in cells with lithium potentiation | AID 1457 | Potency, µM (highest dose often 59.4 µM), for the others: at the highest dose activity, negative = IMPase inhibition, actives largely listed as inhibitors | 210,000 compounds, 0.35% hits | CHO-M1 cells, IP1 TR-FRET (IP-One), carbachol + lithium;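 note: IP1 builds up when IMPase is blocked and the TR-FRET signal falls; potency is the fitted concentration of half-maximal effect; plate controls were basal vehicle for no effect and high inhibitor control for full effect; nearly all actives have a fitted effect of over 50% in size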
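Lithium-sensitised IP1 accumulation assay; M1-expressing CHO cells treated 30 min at 37C with compound. Competitive antibody detection by time-resolved FRET followed a 10 min room-temperature lysis step.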
Active calls of the source: *; ? = inconclusive; nt = no result given; [ ] = remark or other dose. Unless noted, calls come from the whole dose curve; as a rule, active = well fitted curve in the direction sought with a large enough effect; inconclusive = small, poorly fitted or top-dose-only effect, or another doubt; inactive = no such curve, though single readings can be large; an effect the other way counts as inactive or inconclusive. Unless noted, % is set by controls: 0 for no effect and ±100 for the full control effect.

SMILES	IMPase inh	12-hLO inh	ALOX15B inhib	IMPase Li inh
CCN(c1ccccc1)S(=O)(=O)c1ccc(NC(=S)NC(=O)c2cccs2)cc1	20	25µM*	?	29%[38.3 µM]
CC(C)(C)CC(=O)Nc1cccc(-c2cn3cccnc3n2)c1	nt	nt	nt	2%
CCN(C=NC1=NN(c2cccc(C(F)(F)F)c2)CC1)CC	nt	-12%	nt	20%
CCOC(=O)c1sc2nc(NC(=O)C3CC3)sc2c1C	-1	-9%	-2%	13µM*
Cc1ccc(S(=O)(=O)NNc2nc3ccccc3nc2C(F)(F)F)cc1	0	?	7.9µM*	2%[38.3 µM]
CCN(CC)CCN1C(=O)C(O)=C(C(=O)c2cc3ccccc3o2)C1c1cccnc1 (centres undefined)	?	-1%	-9%	10µM*
CC(=O)N1CCN(c2ccc(NCc3ccc(C)cc3)cc2)CC1	6	18µM*	10µM*	3%[38.3 µM]
O=C(Nc1ccccn1)c1cc2cc([N+](=O)[O-])ccc2s1	nt	nt	nt	16%
CC1=NOC(=O)/C1=C\c1ccc(-c2ccc(Cl)cc2Cl)o1	-6	-29%	7.9µM*	18%[38.3 µM]
CN[C@@H](CC(C)C)C(=O)N[C@@H]1C(=O)N[C@H](CC(N)=O)C(=O)N[C@H]2C(=O)N[C@H]3C(=O)N[C@H](C(=O)N[C@H](C(=O)O)c4cc(O)cc(O)c4-c4cc3ccc4O)[C@H](O)c3ccc(c(Cl)c3)Oc3cc2cc(c3O[C@@H]2O[C@@H](CO)[C@@H](O)[C@@H](O)[C@H]2O[C@H]2C[C@](C)(N)[C@H](O)[C@H](C)O2)Oc2ccc(cc2Cl)[C@@H]1O	1	-8%	-14%	nt
CN(C)c1ccc(C2N([C@H](C#N)c3ccc(N(C)C)cc3)CCCN2[C@@H](C#N)c2ccc(N(C)C)cc2)cc1 (some centres undefined)	nt	-4%[11.4 µM]	-5%[11.4 µM]	-17%
COc1ccccc1NC(=S)NC(=O)C1CC1	nt	-1%	nt	-3%
C=C(C)CNCCN	nt	-2%[11.4 µM]	-9%[11.4 µM]	-14%
O=C(CSc1ccc2nnc(-c3ccc(F)cc3)n2n1)NCC1CCCO1 (centres undefined)	9	-9%	?	25µM*
N[C@H](CCC(=O)NCS(=O)(=O)O)C(=O)O	-2	-2%	3%	nt
COc1cc(OC)cc(C(=O)NC(=S)NCCc2ccccc2)c1	10	4µM*	7.9µM*	30%[38.3 µM]
COc1ccc(CC(=O)Nc2ccc(-c3noc(-c4ccccc4OC)n3)cc2)cc1	10	-1%	-7%	11µM*
Cc1nc(N(C)C)c2sc(=S)n(C)c2n1	?	10%	-4%	4%[38.3 µM]
O=C(CN1CCN(c2ccc(F)cc2)CC1)Nc1nnc(-c2ccccc2)s1	2	0%	-2%	11µM*
O=C(c1cc2c(s1)-c1ccccc1OC2)N1CCN(c2ccccn2)CC1	?	-6%	15%	10µM*
COC(=O)Cn1c(=NC(=O)c2ccc(OC)c(OC)c2)sc2cc(OC)ccc21	nt	0%	nt	8.9µM*
CCOc1cccc(CNc2ccc(O)cc2)c1OCc1ccc(Cl)cc1Cl	12	?	1.6µM*	-1%[38.3 µM]
Cc1ccc(C(=O)NC(=S)Nc2ccc(Oc3ccc(Cl)cc3)cc2)cc1	17	-8%	13µM*	11%[38.3 µM]
COc1ccc(S(=O)(=O)Nc2ccccc2OC)cc1C	-3	-1%	-2%	16%[38.3 µM]
CCN(CC)c1nc(-c2ccccc2Cl)c2cc(Br)ccc2n1	-16	nt	nt	nt
SMILES	IMPase inh	12-hLO inh	ALOX15B inhib	IMPase Li inh
CCOc1ccc(CCNC(=O)CSc2nnnn2C)cc1OCC	nt	nt	nt	-7%
N#C/C(=C\c1ccc(O)c(O)c1)C(=O)c1ccc(O)c(O)c1	?	?	-29%	44%
CCOC(=O)C1=C(Cc2ccc(Cl)cc2)C(=O)c2ccccc2C1=O	-4	?	10µM*	28%[38.3 µM]
COC(=O)c1sc(NC(=O)c2ccco2)nc1C	-3	-1%	-7%	10µM*
CCn1c(-c2ccc(S(=O)(=O)N3CCOCC3)cc2)csc1=Nc1ccc(C)c(Cl)c1	-12	nt	nt	nt
CC(=O)NCCNc1ncncc1-c1ccccc1CN(C)C	nt	nt	1%	5%
CC1=C(/C=C/C(C)=C/C=C/C(C)=C/C(=O)O)C(C)(C)CCC1O (centres undefined)	nt	nt	nt	18%
COc1cccc(CNc2ccc(N3CCCCC3)cc2)c1OC	4	-22%	25µM*	60%[38.3 µM]
Cc1ccc(-c2nc(NC(=O)CSc3nnnn3-c3ccccc3)ns2)cc1	?	-9%	-13%	10µM*
CC(C)Oc1cccc(C(=O)Nc2ccc3oc(-c4cccc(Cl)c4)nc3c2)c1	-5	nt	nt	nt
CCOC(=O)c1sc(NC(=S)NC(=O)c2ccco2)nc1C	-5	-2%	nt	-8%
COC(=O)c1cccc(CN2C(=O)SC(Nc3ccccc3C)C2=O)c1 (centres undefined)	-2	nt	nt	nt
N#CC1=C2SCN(c3ccccc3)CN2C(=O)CC1c1ccccc1Cl (centres undefined)	2	?	7.9µM*	8%[38.3 µM]
CN(C)C=Nc1ccc2nn(-c3ccccc3)nc2c1	-24	5%	26%	13µM*
COc1ccc(-n2c(SCC(=O)Nc3cc(C)on3)nc3c([nH]c4ccccc43)c2=O)cc1	nt	nt	nt	5µM*
C/C(=N\Nc1nc2ccccc2s1)c1cccs1	nt	13µM*	nt	-4%
CC1CCCN(C(=O)CSc2cnc3ccccc3n2)C1 (centres undefined)	?	-4%	-3%	3.2µM*
O=C1S/C(=C/c2ccc(N3CCOCC3)o2)C(=O)N1Cc1c(F)cccc1Cl	2	-9%	?	33%[38.3 µM]
Cc1ccc(-c2nc3ncccc3o2)cc1NC(=O)COc1ccccc1	5	9%	3%	11µM*
O=c1sc(N2CCN(c3ccc(F)cc3)CC2)nc2ccsc12	6	-1%	2%	22µM*
CCc1ccccc1Nc1nc2ccccc2c2nncn12	-1	nt	nt	nt
COc1ccc2cc(C(=O)c3ccccc3)c(=O)oc2c1	9	-9%	-7%	-13%[38.3 µM]
CCCCNS(=O)(=O)c1ccc2nc(-c3cccnc3)cc(C(=O)NCCCOCC)c2c1	nt	nt	nt	11µM*
COc1ccccc1NC(=S)NCCc1ccc(Cl)cc1	0	14µM*	?	10%[38.3 µM]
C[C@@H]1CC2C3CCC4=CC(=O)C=CC4(C)[C@@]3(F)[C@@H](O)CC2(C)[C@@]1(O)C(=O)CO (some centres undefined)	nt	1%[0.00818 µM]	-4%[0.0915 µM]	-3%
C=C(C)C(=O)/C=C/C=C/c1ccccc1	nt	nt	nt	9%

From PubChem BioAssay
